Several values for one entry are separate records, joined by “and”; a condition that tells them apart may be missing. Equal values may be shown once. About 1,500 (0.58%) of roughly 260,000 compounds were called active. About 5% were inconclusive and are not listed. Only a sample is shown. Potency and affinity values are given separately. A number with no mark means an inactive call.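 How the source made its calls: active means inhibition above a set limit at one or more doses, reproduced on every date tested; inconclusive means results disagree between test dates, or hit never tested in dose response; inactive means the rest.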

The test addresses Virion infectivity factor (Human immunodeficiency virus type 1 group M subtype B (isolate BH10)) + Virion infectivity factor (Human immunodeficiency virus type 1 group M subtype B (isolate BRU/LAI)) + Virion infectivity factor (Human immunodeficiency virus type 1 group M subtype B (isolate PCV12)) + Virion infectivity factor (Human immunodeficiency virus type 1 group M subtype B (isolate HXB2)) + DNA dC->dU-editing enzyme APOBEC-3G (Homo sapiens) (UniProt P69720+P69721+P69722+P69723+Q9HC16). Briefly: HIV-1 Vif–A3G interaction blockers – biochemical, TR-FRET, GST-Vif 1-94, biotin-A3G peptide, dose response retest, primary screen (AID 1117319).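 Further: Vif residues 1-94 fused to GST binding biotinylated APOBEC3G peptide 110-148; 0% = full assay without inhibitor and 100% = GST in place of GST-Vif.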 The following applies: TR-FRET GST-Vif / biotin-A3G peptide binding; active compounds read high.
Consider `COc1cc(/C=N/N=C(\N)c2nonc2N)cc(OC)c1O`, for which the inhibition is 16.4%.

Turning to `CCCc1nn2c(=O)cc(O)nc2s1`, the inhibition was 3.77%.

`CCCNc1nc(C)c(C(C)=O)cc1C#N`: the inhibition is 29.1%.

Turning to `Cc1nn(C)c(Oc2cccc(C(F)(F)F)c2)c1C#N`, the inhibition is 1.09%.

With `CNc1nc(C)c(C(=O)c2ccc(Cl)cc2)s1`, the inhibition is -4.16%.

For `CCC(NC(=O)c1ccccc1NC(=O)c1ccc(C)cc1)C(=O)O` (configuration not stated), the inhibition is 2.64%.

Take `CC(=O)c1ccc2c(c1)CCN2`: the inhibition is 9.69%.

For `Cc1ccc2c(c1)C(c1ccc(F)cc1)N(C(=O)C1CC1)CC(=O)N2` (configuration not stated), the inhibition is -2.57%.

Turning to `CC(=O)c1ccc(N2CCC(C(=O)O)CC2)cc1`, the inhibition is 6.29%.

As for `Cc1ccc2c(c1)C(c1ccccc1)N(C(=O)C(C)C)CC(=O)N2` (configuration not stated), the inhibition is 1.62%.

As for `COC(=O)c1cc(=O)nc2scc(C)n12`, the inhibition is 5.72%.

Consider `C=C1[C@@H](C)C2[C@H](Cc3ccccc3)NC(=O)[C@]23OC(=O)CC[C@H](O)CCC[C@H](C)C/C=C/[C@H]3[C@@H]1O` (some centres not stated), for which the inhibition was 6.17%.

As for `CC(C)OP(=O)(c1ccc(N(C)C)cc1)C(O)c1ccc(N(C)C)cc1` (configuration not stated), the inhibition is -8.7%.

Turning to `CC(C)COP(=O)(OCC(C)C)C(O)c1ccc(N(C)C)cc1` (configuration not stated), the inhibition was 12.4%.

Regarding `O=C(O)c1ccc2c(c1)C(=O)N(c1cccc(S(=O)(=O)Nc3cccc(C(F)(F)F)c3)c1)C2=O`, the inhibition is 25.9%.

Take `CCOC(=O)C1=C(C)N=C2SC(C(=O)OC)=CC(=O)N2C1c1cccc(OC)c1` (configuration not stated): the inhibition is 0.81%.

As to `CCOC(=O)C1=C(C)N=C2SC(C(=O)OC)=CC(=O)N2C1c1ccc(OC)cc1` (configuration not stated), the inhibition was 7.8%.

On to `N#Cc1ccc(N2CCCNCC2)nc1`, for which the inhibition was -3.01%.

As to `COc1ccc2oc(C(=O)N3CCCc4ccccc43)c(C)c2c1`, the inhibition was 0.82%.

Consider `CC1CCC(NC(=O)C2CCN(c3nc4ccccc4s3)CC2)CC1` (configuration not stated), for which the inhibition is 7.57%.

For the compound `CC1CCCCN1Cc1ccc(N)cc1` (configuration not stated), the inhibition was -2.03%.

With `CN(C)c1ccc(CN2CCCCCC2)cc1`, the inhibition was 8.55%.

Regarding `COc1ccc(C2NC(Cc3ccccc3)(C(=O)O)C3C(=O)N(c4ccccc4OC)C(=O)C23)cc1` (configuration not stated), the inhibition was -0.26%.

Take `CCOC(=O)c1cnc2nc(SC)nn2c1N`: the inhibition is 4.24%.

Take `C=CCn1c(Sc2nnc(C)s2)nc2c1c(=O)[nH]c(=O)n2C`: the inhibition was 3.94%.

For the compound `C=CCn1c(N2CCCC2)nc2c1c(=O)[nH]c(=O)n2C`, the inhibition is -1.68%.

On to `C=CCn1c(N2CCOCC2)nc2c1c(=O)[nH]c(=O)n2C`, for which the inhibition was 1.7%.

For `COCCn1c(Sc2nc(C)cs2)nc2c1c(=O)[nH]c(=O)n2C`, the inhibition is -3.29%.

With `CC(=O)Nc1ccc(NC(=S)NC(=O)C2CC2)cc1`, the inhibition was 0.52%.

Take `CC(=O)Nc1ccc(NC(=O)CN2CCN(c3ccccn3)CC2)cc1`: the inhibition is -2.22%.

For `Cn1nc(C(=O)Nc2ccccc2N2CCCC2)c2ccccc2c1=O`, the inhibition was 1.83%.

Take `COc1ccc(OC)c(/C=c2\sc3nc(-c4cccs4)nn3c2=O)c1`: the inhibition is 10.3%.

In the case of `COc1ccccc1/C=c1\sc2nc(-c3ccco3)nn2c1=O`, the inhibition was 31.4%.

In the case of `Cc1ccc(/C=c2\sc3nc(-c4cccnc4)nn3c2=O)cc1`, the inhibition was 8.43%.

With `COc1cccc(/C=c2\sc3nc(-c4cccs4)nn3c2=O)c1OC`, the inhibition is 21.5%.

Turning to `CCCOc1ccc(/C=c2\sc3ncnn3c2=O)cc1`, the inhibition is 3.82%.

Take `COc1ccccc1/C=C/C=c1\sc2nc(=O)c(Cc3ccccc3)nn2c1=O`: the inhibition is 26.2%.

For the compound `O=c1nc2s/c(=C\c3ccco3)c(=O)n2nc1Cc1ccc(F)cc1`, the inhibition is 23.6% and -1.42%.

Take `CCCOc1ccc(/C=c2\sc3nc(-c4ccco4)nn3c2=O)cc1OCC`: the inhibition was 8.17%.

Turning to `COc1ccc(/C=C2\S/C(=N/S(=O)(=O)c3cccs3)NC2=O)cc1`, the inhibition is 7.65%.

For the compound `CCCNC(=O)CN1C(=O)NC(CCc2ccccc2)C1=O` (configuration not stated), the inhibition was -6.24%.

As for `NC(=O)c1cc(S(=O)(=O)NCCCc2ccccc2)cs1`, the inhibition was 3.6%.

As for `COc1ccc(Nc2nc(C)cc(=O)[nH]2)c(OC)c1`, the inhibition was 10.4%.

As to `CCOC(=O)C1=C(N)OC2=C(C(=O)CCC2)C1c1cccs1` (configuration not stated), the inhibition was 1.36%.

On to `COC(=O)C1=C(N)OC2=C(C(=O)CC(C)(C)C2)C1c1cccs1` (configuration not stated), for which the inhibition was 12.5%.

Regarding `Oc1ccccc1/C=N/Nc1ccccc1`, the inhibition is 3.4%.

For `Oc1ccccc1C=NNC(=S)NN=Cc1ccccc1O`, the inhibition was -0.1%.

As for `COc1cc(/C=N/N=C(/C(=O)c2ccccc2)c2ccccc2)cc(OC)c1O`, the inhibition is 1.68%.

Take `O=C(C(=NNc1ccccc1)c1ccccc1)c1ccccc1`: the inhibition was -6.13%.

Take `O=C1C=CC(=O)N1CCCCCCCCCCN1C(=O)C=CC1=O`: the inhibition is -0.57%.

With `O=S(=O)(NC1CCCC1)c1ccc(F)cc1F`, the inhibition was 21.1%.

For `COc1ccc(C(=O)NC(C)c2nnc(SCC(=O)Nc3nc(C)cs3)n2C)cc1` (configuration not stated), the inhibition was 5.71%.

With `COc1cc(NS(=O)(=O)c2ccc(NC(=O)/C=C/c3ccc([N+](=O)[O-])cc3)cc2)ncn1`, the inhibition was 7.89%.

As to `CN1C(=O)CSC1=Nc1cccc(C(=O)O)c1`, the inhibition was -5.13%.

Turning to `CN1C(=O)/C(=C/c2ccco2)SC1=Nc1ccc(N2CCOCC2)cc1`, the inhibition was 25%.

For `CCCCn1c(N)c(N(CCC(C)C)C(=O)CSc2nnc(C)s2)c(=O)[nH]c1=O`, the inhibition was 2.42%.

As to `COc1ccc(N2CCN(c3ccc(C(N)=O)cc3[N+](=O)[O-])CC2)cc1`, the inhibition was -3.87%.

With `CC(=O)c1ccc(N2CCN(c3ccc(C(N)=O)cc3[N+](=O)[O-])CC2)cc1`, the inhibition was 15.8%.

For the compound `O=C(OCc1ccco1)c1cccnc1`, the inhibition was -2.16%.

Turning to `Cc1ccc(Cc2c(-c3ccccc3)nc3cc(C)ccn23)cc1`, the inhibition is -4.74%.

As for `CCC(=O)Nc1nnc(Sc2ccc(N(C)C)cc2)s1`, the inhibition was 2.99%.

With `CCCC(=O)Nc1nnc(Sc2ccc(N(C)C)cc2)s1`, the inhibition is 2.88%.

Take `COCCSc1nnc(NC(=O)COC)s1`: the inhibition is -0.26%.

For `O=C1c2cccnc2C(Nc2cccc(F)c2)N1Cc1ccco1` (configuration not stated), the inhibition was -1.27%.

For the compound `O=C1c2cccnc2C(Nc2ccccc2Br)N1Cc1ccco1` (configuration not stated), the inhibition is 9.8%.

Regarding `Cc1cc(C(=O)COC(=O)c2ccc[nH]c2=O)c(C)n1C1CC1`, the inhibition is 13%.

Turning to `NC(=S)NNC(=O)c1cc(C(F)(F)F)cc(C(F)(F)F)c1`, the inhibition was 1.55%.

Turning to `Cc1ccc2[nH]cc(S(=O)(=O)c3ccc(C(C)C)cc3)c(=O)c2c1`, the inhibition is -10.1%.

Take `CN(Cc1ccno1)C(=O)CC1C(=O)NCCN1CC(c1ccccc1)c1ccccc1` (configuration not stated): the inhibition was -5.42%.

Take `Cc1ccc(NCN2C(=O)C3C4C=CC(C4)C3C2=O)cc1` (configuration not stated): the inhibition was 6.77%.

Consider `O=C1C2C3C=CC(C3)C2C(=O)N1CNc1ccccc1` (configuration not stated), for which the inhibition was 2.49%.

For the compound `Cc1ccc(NC(=O)CSc2nc(C)c(C)c(C)n2)c([N+](=O)[O-])c1`, the inhibition is -0.85%.

On to `CCOC(=O)C1=C(C)N=C(/N=C/N(C)C)SC1c1ccccc1` (configuration not stated), for which the inhibition was 18.8%.

As to `O=C(O)CCc1ccc(-c2ccccc2)n1CC(=O)O`, the inhibition is 6.57%.

In the case of `COc1ccccc1NC(=O)Cn1c(CCC(=O)O)ccc1-c1ccccc1`, the inhibition was -8.03%.

`O=S(=O)(Nc1ccc2c(c1)OCCO2)c1ccc2oc3ccccc3c2c1`: the inhibition was -4.26%.

For the compound `Cc1ccc(C(=O)Nn2c(O)c(C=C3N=c4ccccc4=N3)sc2=S)cc1`, the inhibition was 0.29%.

As for `O=C(CCNC(=O)N1CC(=O)Nc2ccccc21)NCc1ccccc1Cl`, the inhibition is 2.33%.

Turning to `COCCN1CC(C(=O)NCc2ncccc2C)CCC1=O` (configuration not stated), the inhibition is 0.7%.

For `O=c1oc2ccc([N+](=O)[O-])cc2c(N2CCOCC2)c1[N+](=O)[O-]`, the inhibition is -2.71%.

On to `COC(=O)Cc1cc(=O)n(-c2ccccc2)[nH]1`, for which the inhibition was 20.8%.

As to `COc1ccc(-c2cc(=O)n(-c3nc4ccccc4[nH]3)[nH]2)cc1`, the inhibition is 10.5%.

In the case of `COCCSc1nc2c(c(=O)[nH]c(=O)n2C)n1CCC(C)C`, the inhibition is 2.86%.

As for `Cc1ccc(N(CCO)C(=S)Nc2ccccc2)cc1`, the inhibition was 1.36%.

Take `O=C(c1cc(-c2ccccc2)nn1-c1ccccc1)N1CCN(S(=O)(=O)c2ccc(F)cc2)CC1`: the inhibition was -4.9%.

As to `CCOC(=O)c1c(C)oc2c1c(C=NCCO)c(O)c1ccccc12`, the inhibition was 14.7%.

On to `CCOC(=O)c1c(C)oc2c1c(C=NCC1CCCO1)c(O)c1ccccc12` (configuration not stated), for which the inhibition was 25.6%.

On to `CNS(=O)(=O)c1cccc(C(=O)OCC(=O)c2ccc3[nH]c(=O)[nH]c3c2)c1`, for which the inhibition was 4.94%.

Take `COc1ccccc1NC(=S)NC(NC(C)=O)C(Cl)(Cl)Cl` (configuration not stated): the inhibition is -2.68%.

On to `O=C(CCC(=O)N1CCN(c2ccccc2F)CC1)c1ccc(F)cc1`, for which the inhibition is 0.58%.

As for `Cc1cccn2c(=O)nc(SCC(=O)N3CCCCC3)nc12`, the inhibition was -0.7%.

Turning to `Cc1cc(=O)n2nc(-c3ccc(C(F)(F)F)cc3)sc2n1`, the inhibition is 0.75%.

In the case of `CCN(CC)S(=O)(=O)c1ccc(/C=C/C(=O)Nc2ccccc2N2CCOCC2)cc1`, the inhibition is 28.5%.

Regarding `CCOc1ccc(/C=C/C(=O)Nc2ccc(N3CCOCC3)cc2)cc1`, the inhibition was 3.96%.

With `CCNC(=O)COC(=O)c1ccc(S(=O)(=O)N2CCCCCC2)cc1`, the inhibition is -4.99%.

Consider `CC(C)Cc1cc(C(=O)N2CCC(N3CCC(C(=O)N4CCOCC4)CC3)CC2)n[nH]1`, for which the inhibition is 12.3%.

On to `CCCCN(C)C(=O)c1nc2ccccn2c1CN1CCN(c2ccccn2)CC1`, for which the inhibition was -11.9%.

The values are drawn from PubChem BioAssay AID1117319 (Southern Research Institute, 2015).
